# Rows were chosen to be rich in hits. Some 1.6% of all compounds tested hit in one or more screens of this group.
# DTT redox prof = compounds producing H2O2 with reducing agent – biochemical, NIH compound library profiling, artefact control for MLSCN library redox annotation, primary screen. activation, % at 10 µM. AID 878, 2007. DTT-dependent redox cycling H2O2, phenol red/HRP absorbance; 100% = 100 µM peroxide control, 0% = buffer. 0.03% of 200,000 active;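 active means activation of at least 50% relative to the plate's high and low controls in the primary single-dose screen; inactive means activation below 50%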;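 further: compound incubated with DTT at 0.8 mM final as the reducing agent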
# HSV augment = enhancers of HSV replication in host cells, fold increase, host cell viability; maximum fold increase; AID 1956, 2009; 0.005% of 220,000 active; HSV replication augmentation in cells; in the data active means maximum fold increase above about 1.5; tested in PC3 cells
# Wee1 degr inh = Wee1 degradation inhibitors, primary screen, cell-based, HeLa, Wee1K328M-luciferase, luminescence; reporter increase, % at 5 µM; Wee1-like protein kinase (Homo sapiens), P30291; HeLa Luc-Wee1K328M stability; 100% = proteasome inhibitor MG132 effect; 1.2% of 220,000 active;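 active means activation above the mean of all tested compounds plus 3 SD, set per screening run, cut at about 8.8% in these data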;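 further: cells exposed to compound for 20 h before luminescence read; 0% = DMSO alone and 100% = MG132 at 30 µM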
# p97 inhibitor = inhibitors of human p97 ATPase, primary screen, biochemical | Transitional endoplasmic reticulum ATPase (Homo sapiens), P55072 | recombinant p97 ATPase, Kinase-Glo ATP luminescence, 3 h | inhibition, % at 8 µM | 0.42% of 220,000 active | AID 1481, 2009; in the data active means inhibition above about 15%;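 further: 0% = DMSO vehicle and 100% = wells lacking enzyme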
# Hsp70 act = Hsp70 transcriptional activators, primary screen, cell-based, HeLa, Hsp70 promoter luciferase, luminescence, 10 µM. HeLa Hsp70 promoter luciferase reporter; scaled: vehicle 0, proteasome-inhibitor control 100%. activation, % at 10 µM. 0.04% of 200,000 active. AID 1203, 2008;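 active means activation above the mean across all tested compounds plus 3 SD, cutoff set per campaign, cut at about 5.5% in these data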;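 further: 100% = MG132 at 30 µM as the positive control and 0% = DMSO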
# * hit, by the source's call; i = inactive; . = not tested or not shown.
SMILES,DTT redox prof,HSV augment,Wee1 degr inh,p97 inhibitor,Hsp70 act
Cc1ccccc1C(=O)NN1CCOCC1,0,i,5,0,0
COc1ccccc1N1CCN(C(=O)/C=C/c2ccco2)CC1,-1,.,-2,7,0
COc1ccc(N2C(=O)/C(=C3/C=CC=CN3C)SC2=S)cc1,0,i,4,-3,0
Cc1ccc(-c2nnc(NCc3nc4ccccc4[nH]3)c3ccccc23)cc1S(=O)(=O)N(C)C,0,i,-4,10,0
CCOc1ccccc1N1CC(O)=C(c2nc3ccccc3s2)C1=N,1,i,10*,5,0
O=C(O)c1ccc(COc2ccccc2Cl)cc1,2,i,9.1*,5,0
O=C(NCCCCNC(=O)c1ccc(Br)s1)c1ccc(Br)s1,0,i,16*,4,0
CCOc1c(Cl)cc(CNCc2ccccn2)cc1OC,4,i,9.0*,0,0
CCOC(=O)CSc1ccc(C(=O)Nc2ccc(OC)cc2)cn1,0,i,9.4*,-4,0
Cc1ccc(N=C2SC(C(=O)Nc3ccc(OC(F)(F)F)cc3)C(N)=C2C(=O)Nc2c(C)cc(C)cc2C)cc1 (configuration not stated),1,i,11*,9,0
O=C(NC(=O)c1ccccc1O)c1ccc(C(F)(F)F)cc1,.,i,9.1*,4,.
COC(=O)c1cc2ccsc2n1CC(=O)N1CCCc2ccccc21,1,i,20*,2,0
O=C(O[C@@H]1Cc2c(O)cc(O)cc2O[C@@H]1c1cc(O)c(O)c(O)c1)c1cc(O)c(O)c(O)c1,.,i,-2,42*,0
COc1cc(/C=C2\SC(N)=NC2=O)ccc1OCC(=O)Nc1ccc(C)cc1,1,i,8.9*,4,0
CN(C)C(=O)c1c2c(nc3ccccc13)-c1ccccc1CC2,-7,i,8.9*,1,0
COCCCNC(=O)CN(c1cc(C(F)(F)F)ccc1Cl)S(C)(=O)=O,.,i,10*,-5,.
Cn1ncc([N+](=O)[O-])c1C(=O)N/N=C/c1c[nH]c2ccccc12,-1,i,-3,7,0
CCOC(=O)N1CCc2c(sc3c2c(=O)n(Cc2ccccc2)c(=O)n3CC(=O)NCCOC)C1,0,i,3,2,0
O=C(NC(=S)Nc1ccc(F)cc1)c1ccc2c(c1)OCCO2,0,i,9.5*,1,0
COc1ccccc1N(/N=C1\Sc2ccccc2C1=O)C(C)=O,.,i,3,15*,.
O=C(NCc1ccc(F)cc1)C1CCC(=O)N1C1CCCCC1 (configuration not stated),-1,i,10*,-7,0
Cc1ccc(-n2cc(CNCCN3CCOC3=O)c(-c3cccc(C)c3)n2)cc1,0,i,0,1,0
CCOC(=O)C1(CC2CCCCO2)CCN(S(=O)(=O)c2ccc(OC)cc2)CC1 (configuration not stated),-1,i,-2,0,0
Oc1ccccc1/C=C/c1noc(-c2ccccc2O)n1,1,i,9.2*,4,1
CC(Sc1nnc(COc2ccc3ccccc3c2)n1C)C(=O)O (configuration not stated),1,i,-1,6,0
SMILES,DTT redox prof,HSV augment,Wee1 degr inh,p97 inhibitor,Hsp70 act
COc1cc2nc(/C=C/c3cc(OC)c(OC)c(OC)c3)sc2cc1SC,1,i,9.7*,1,0
COCCNCc1ccc(C(C)C)cc1,-2,i,0,5,0
COc1ccc(N(CC(=O)NC(C)C)S(=O)(=O)c2ccc(NC(C)=O)cc2)cc1,0,i,8,0,0
O=c1[nH]c(N/N=C/c2ccccc2)nc2ccccc12,4,i,10*,4,0
CCC1C/C(=C\c2cccnc2)C(=O)/C(=C/c2cccnc2)C1 (configuration not stated),-1,i,1,-2,25*
CSc1cccc(NC(=O)C2CCCN(S(=O)(=O)c3cnc[nH]3)C2)c1 (configuration not stated),-1,i,0,17*,0
Cc1ccccc1/C=N/Nc1nc2ccccc2[nH]1,-1,i,6,3,0
C=CCN1C(=O)C(CCCC)NC1=S (configuration not stated),0,i,-1,4,0
Cc1ccc(OCC(O)CN2CCN(Cc3ccc4c(c3)OCO4)CC2)cc1C (configuration not stated),0,.,-2,-2,0
Cc1ccc(Cc2c[nH]c(=S)s2)cc1,-1,i,3,1,0
O=C(N/N=C/C=C/c1ccccc1)c1ccc(Br)cc1,0,i,0,-1,0
CC(C)(C)C(=O)Nc1ccc(-c2csnn2)cc1,.,i,11*,5,.
C1COC(NC(C2CC2)C2CC2)=N1,0,i,1,-1,0
COc1ccc(CNC(=O)c2ccc(CN3CCOCC3)cc2)cc1,1,i,-1,-1,0
CCc1ccc(Nc2ccc(S(=O)(=O)N3CCOCC3)cc2[N+](=O)[O-])cc1,0,i,9.7*,-8,-1
Cc1ccc(CNC(=O)c2cc3c(-c4ccc(Cl)cc4)nn(C)c3s2)o1,-1,i,9.6*,0,0
Cc1cc(OC(=O)c2ccc(S(=O)(=O)N3CCCC3)cc2)c([N+](=O)[O-])c(=O)[nH]1,-1,i,6,6,0
CCOC(=O)/N=C(/NC(=O)Nc1ccc(C(=O)OCC)cc1)OC,-3,i,1,2,0
Fc1ccccc1-c1nc(-c2ccc(Cl)cc2)no1,-4,i,1,-8,0
Cc1ccc2nc(-c3ccncc3)c(NC3CCCC3)n2c1,0,i,-5,-1,0
CCOc1cc(C2C(C(=O)c3ccc(C)cc3)=C(C(=O)OC)Nc3nnnn32)ccc1O (configuration not stated),0,2.1*,1,-3,0
CCC(=O)Nc1cccc(NC(=O)COc2ccc(OC)cc2)c1,1,i,-1,-5,0
COc1cc(/C=N/NC(=O)COc2ccc(-n3cnnn3)cc2)ccc1OCC(N)=O,.,i,9.2*,6,.
CS(=O)(=O)N1CCC(Oc2ccccc2C(=O)NC2CCCCCC2)CC1,0,i,-1,1,0
O=c1oc2ccccc2cc1NCc1ccccc1O,0,i,8.9*,3,1
COc1ccc(-c2cc(C(F)F)n3ncc(C(=O)Nc4cnn(Cc5ccccc5)c4)c3n2)cc1,0,.,-2,6,0
CCOC(=O)c1cc(=O)n2nc(-c3ccccc3F)nc2s1,0,i,-2,16*,0
